# Source: PubChem BioAssay (Tox21)
# Where “and” joins values, the source holds several entries; their conditions need not be identical. Equal entries are not always repeated. Results filed as inconclusive are left out. Entries that show only a call come without a potency. Some structures have more than one record in an assay (separate samples or runs), and their calls can disagree. Calls of active or inactive are those of the source. Unless noted, calls come from the whole dose curve; as a rule, active = well fitted curve in the direction sought with a large enough effect in the repeat runs; inconclusive = weak or mixed curves; inactive = no such curve, though single readings can be large; an effect the other way counts as inactive or inconclusive. Starred links: 1 amine or outer side, 2 acyl side, 3 side chain; linkers in the order of their positions; H or OH if unused. Positions of bridges follow the written chain, without caps; N, C: chain ends. Non-standard residues stand in square brackets, D forms with d. Residues, ends and D or L forms follow the SMILES beside them. Chains are numbered I, II in the order given. Actinocin(9to1) = Cc1c2oc3c(C)ccc(C(=O)[*:1])c3nc-2c(C(=O)[*:2])c(N)c1=O; NMeV = CN[C@H](C(=O)O)C(C)C; Sar = CNCC(=O)O
# Legend:
# [1] = qHTS assay for small molecule agonists of the p53 signaling pathway (AID 651631; calls by dose curve; note: nearly all actives have a fitted effect of over 15% in size; note: potency is the fitted concentration of half-maximal effect); conditions: HCT-116 p53RE-bla reporter, beta-lactamase FRET ratio, 16 h; series mostly up to 73.3 µM
# In short: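 Read-out is beta-lactamase FRET fluorescence measured 2 h after substrate addition at room temperature, in HCT-116 cells with a p53 response element-driven reporter exposed to compounds for 16 h at 37 °C.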
# [2] = qHTS assay for small molecule agonists of the p53 signaling pathway - cell viability (AID 651633; calls by dose curve; note: nearly all actives have a fitted effect of over 30% in size; note: potency is the fitted concentration of half-maximal effect); conditions: p53RE-bla HCT-116 viability, ATP luminescence, 16 h; series mostly up to 83.3 µM
# In short: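 Viability counter-read: CellTiter-Glo luminescence (30 min, room temperature) in the same p53RE-bla plates. These plates had been exposed to compounds for 16 h at 37 C.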
# [3] = qHTS assay for small molecule disruptors of the mitochondrial membrane potential - cell viability (AID 720634; calls by dose curve; note: nearly all actives have a fitted effect of over 20% in size; note: potency is the fitted concentration of half-maximal effect); conditions: HepG2 viability, ATP luminescence (CellTiter-Glo), 1 h; series mostly up to 83.2 µM
# In short: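 After overnight attachment at 37 C, HepG2 cells received compound or DMSO vehicle for 1 hr. Viability is then taken from ATP-driven luminescence following a 30 min room-temperature CellTiter-Glo step.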
# [4] = qHTS assay for small molecule disruptors of the mitochondrial membrane potential (AID 720635); conditions: HepG2 mitochondrial membrane potential, Mito-MPS dye ratio; series mostly up to 83.2 µM; note: potency is the fitted concentration of half-maximal effect
# In short: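 Mitochondrial membrane potential tracked with Mito-MPS dye, red aggregates (ex 540/em 590 nm) against green monomers (ex 490/em 535 nm). Compound treatment 1 hr at 37C, dye 30 min in HepG2.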
# [5] = qHTS assay to test for compound auto fluorescence at 590 nm (red) in HepG2 cells (AID 720674); conditions: HepG2 autofluorescence, red 540/590 nm, 1 h; series mostly up to 91.3 µM
# In short: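 1 hr compound incubation on HepG2 cells, 37 C, 5% CO2; plate read ex 540 nm / em 590 nm; intensities reported as Rose Bengal sodium equivalents.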
# [6] = qHTS assay to test for compound auto fluorescence at 535 nm (green) in HepG2 cells (AID 720675); conditions: green autofluorescence 485/535 nm, 1 h; series mostly up to 91.3 µM; note: potency is the fitted concentration of half-maximal effect
# [7] = qHTS assay to test for compound auto fluorescence at 460 nm (blue) in HEK293 cells (AID 720678); conditions: blue autofluorescence 405/460 nm; series mostly up to 91.3 µM; note: potency is the fitted concentration of half-maximal effect
# In short: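 HEK293 cells (2,000 per well, medium with 10% dialyzed FBS) attached for 4-5 hr at 37C, then received compound and stood overnight at 37C, 5% CO2. Blue fluorescence was read at Ex/Em 405/460 nm and expressed relative to triamterene.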
# [8] = qHTS assay to test for compound auto fluorescence at 590 nm (red) in HEK293 cells (AID 720679); conditions: red autofluorescence 540/590 nm; series mostly up to 91.3 µM
# In short: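 HEK293 cells (2,000/well, medium with 10% dialyzed FBS) attached for 4-5 hr at 37C, received 23 nL compound and were incubated overnight at 37C, 5% CO2. Red fluorescence was then read at 540/590nm Ex/Em, referenced to Rose Bengal sodium.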
# [9] = qHTS assay for small molecules that induce genotoxicity in human embryonic kidney cells expressing luciferase-tagged ATAD5 (AID 651632); conditions: HEK293T ATAD5-luciferase induction, 16 h; series mostly up to 83.3 µM; note: nearly all actives have a fitted effect of over 15% in size; note: potency is the fitted concentration of half-maximal effect
# In short: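 Increased luciferase signal from ATAD5-tagged reporter cells indicates DNA-damage-driven ATAD5 induction. HEK293T cells are treated for 16 hr at 37C before detection with Amplite.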
# [10] = qHTS assay for small molecules that induce genotoxicity in human embryonic kidney cells expressing luciferase-tagged ATAD5 - cell viability (AID 651634; calls by dose curve; note: nearly all actives have a fitted effect of over 25% in size; note: potency is the fitted concentration of half-maximal effect); conditions: HEK293T ATAD5-luc cells viability, CellTiter-Fluor, 15.5 h; series mostly up to 83.3 µM
# In short: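 Cytotoxicity counterscreen in HEK293T cells bearing an ATAD5-luciferase reporter: live-cell protease activity measured by CellTiter-Fluor fluorescence after 15.5 hr compound exposure.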
# Tags give direction and shape of the fitted curve or compound fluorescence and quenching.
SMILES,Potency [1],Potency [2],Potency [3],Potency [4],outcome [5],Potency [6],Potency [7],outcome [8],Potency [9],Potency [10],"fluorescence, relative to Rose Bengal [5]","fluorescence, % of fluorescein control [6]","fluorescence, % of triamterene [7]","fluorescence, % of fluorescent control [8]"
CCCN[C@H]1CCc2nc(N)sc2C1,inactive,inactive,inactive,inactive,inactive,inactive,inactive,inactive,,,,,,
CCOc1ccc2c(c1)C(C)=CC(C)(C)N2,,inactive,inactive,inactive,inactive,inactive,inactive,,inactive,,,,,
COc1nc(C)nc(Cl)c1NC1=NCCN1,,inactive,inactive,inactive,,,,,inactive,inactive,0.0093% [at 18.6 µM] (inactive),-0.17% [at 18.6 µM] (inactive),0.0425% [at 18.6 µM] (inactive),-0.0076% [at 18.6 µM] (inactive)
BrC1CCC(Br)C(Br)CCC(Br)C(Br)CCC1Br (stereo not given),,15.3 µM (active) and 25.9 µM (active),inactive,3.84 µM (active) and 9.19 µM (active),inactive,inactive,inactive,inactive,inactive,inactive,,,,
CCCOC(=O)c1cc(O)c(O)c(O)c1,,inactive,inactive,23.7 µM (active) and 48.3 µM (active) and 48.6 µM (active),inactive,inactive,inactive,inactive,inactive,inactive,,,,
Nc1ccc2cc3ccccc3cc2c1,,inactive,inactive,1.39 µM (active) and 1.37 µM (active),inactive,inactive,44.7 µM [fluorescent] (active),,27.8 µM (active),,,,,
CCC(=O)/C=C/C1C(C)=CCCC1(C)C (stereo not given),,inactive,inactive,27.3 µM (active),inactive,inactive,inactive,,inactive,inactive,,,,
CC(=O)C1=C(C)[C@@H]2C[C@@]3(C1)[C@H](C)CC[C@H]3C2(C)C,inactive,inactive,,,inactive,inactive,inactive,,,,,,,
CC(C)(c1ccccc1)c1ccc(Nc2ccc(C(C)(C)c3ccccc3)cc2)cc1,,inactive,inactive,21.7 µM (active) and 27.3 µM (active),inactive,inactive,inactive,,inactive,inactive,,,,
COc1ccc(Cc2cnc(N)nc2N)cc1OC,,inactive,inactive,inactive,inactive,inactive,inactive,inactive,inactive,inactive,,,,
CC(N)=O,,inactive,inactive,inactive,inactive,inactive,inactive,inactive,inactive,,,,,
CC(C)CCCCCCc1ccc(O)cc1,,62.2 µM (active),6.22 µM (active) and 61.1 µM (active),5.31 µM (active) and 1.56 µM (active) and 5.45 µM (active),inactive,inactive,inactive,inactive,inactive,,,,,
"Cc1c2oc3c(C)ccc(C(=O)N[C@@H]4C(=O)N[C@H](C(C)C)C(=O)N5CCC[C@H]5C(=O)N(C)CC(=O)N(C)[C@@H](C(C)C)C(=O)O[C@@H]4C)c3nc-2c(C(=O)N[C@@H]2C(=O)N[C@H](C(C)C)C(=O)N3CCC[C@H]3C(=O)N(C)CC(=O)N(C)[C@@H](C(C)C)C(=O)O[C@@H]2C)c(N)c1=O (I: T[dV]P[Sar][NMeV] / II: T[dV]P[Sar][NMeV]; ester I:1-I:C, II:1-II:C; linker I:N-II:N via Actinocin(9to1))",5.3 nM (active) and 2.7 nM (active),inactive,inactive,,inactive,inactive,inactive,,,,,,,
CCn1c2ccccc2c2cc(N)ccc21,,inactive,inactive,27 µM (active) and 24.3 µM (active) and 7.7 µM (active),inactive,inactive,inactive,inactive,inactive,inactive,,,,
CNCCC(Oc1ccc(C(F)(F)F)cc1)c1ccccc1 (stereo not given),53.8 µM (active),60.3 µM (active),,,inactive,inactive,inactive,inactive,,inactive,,,,
Cc1cc(C2(c3cc(C)c(O)cc3C)OS(=O)(=O)c3ccccc32)c(C)cc1O,inactive,inactive,inactive,,inactive,inactive,inactive,inactive,,,,,,
Oc1c(Cl)cc(Cl)c(Cl)c1Cc1c(O)c(Cl)cc(Cl)c1Cl,13.3 µM (active) and 9.66 µM (active) and 54.5 µM (active),1.88 µM (active) and 68.4 µM (active) and 12.2 µM (active),,841 nM (active) and 484 nM (active) and 344 nM (active),inactive,inactive,inactive,inactive,,6.68 µM (active) and 2.72 µM (active) and 1.93 µM (active),,,,
CCC(C)(Oc1ccc(C2(c3ccc(OC(C)(CC)C(=O)O)cc3)CCCCC2)cc1)C(=O)O (stereo not given),,inactive,inactive,inactive,inactive,inactive,inactive,inactive,inactive,,,,,
CC(C)(C)c1ccc(O)c(C(C)(C)C)c1,,60.9 µM (active) and 48.6 µM (active),24.2 µM (active),2.72 µM (active) and 3.06 µM (active),inactive,inactive,inactive,inactive,inactive,,,,,
O=C(O[C@@H]1Cc2c(O)cc(O)cc2O[C@@H]1c1cc(O)c(O)c(O)c1)c1cc(O)c(O)c(O)c1,,inactive,inactive,27.4 µM (active),inactive,inactive,inactive,inactive,inactive,,,,,

SMILES,Potency [1],Potency [2],Potency [3],Potency [4],outcome [5],Potency [6],Potency [7],outcome [8],Potency [9],Potency [10],"fluorescence, relative to Rose Bengal [5]","fluorescence, % of fluorescein control [6]","fluorescence, % of triamterene [7]","fluorescence, % of fluorescent control [8]"
c1cnc2cc3c(cc2n1)C1CNCC3C1,inactive,inactive,inactive,inactive,inactive,inactive,inactive,,,,,,,
CC[C@]1(O)C[C@@H]2CN(CCc3c([nH]c4ccccc34)[C@@](C(=O)OC)(c3cc4c(cc3OC)N(C)[C@H]3[C@@](O)(C(=O)OC)[C@H](OC(C)=O)[C@]5(CC)C=CCN6CC[C@]43[C@@H]65)C2)C1,0.0422 µM (active),,inactive,1.88 µM (active) and 944 nM (active),inactive,inactive,inactive,inactive,,133 nM (active) and 168 nM (active),,,,
CC(=O)CC(=O)Nc1ccc2[nH]c(=O)[nH]c2c1,,inactive,inactive,inactive,inactive,inactive,inactive,inactive,inactive,inactive,,,,
CCC(CO)(CO)COCC(CC)(CO)CO,inactive,inactive,inactive,inactive,inactive,inactive,inactive,inactive,,,,,,
COc1ccc(COC(C)=O)cc1,,inactive,inactive,inactive,inactive,inactive,inactive,,inactive,,,,,
CN(C)c1ccc2nc3ccc(=[N+](C)C)cc-3sc2c1,,3.35 µM (active),10.6 µM (active) and 23.4 µM (active) and 61.1 µM (active),2.37 µM (active) and 830 nM (active) and 1.37 µM (active),inactive,inactive,inactive,inactive,inactive,11.9 µM (active) and 2.94 µM (active) and 48.6 µM (active),,,,
N[C@@H]1CONC1=O,,inactive,inactive,inactive,inactive,inactive,inactive,inactive,inactive,inactive,,,,
O=Nc1ccc(Nc2ccccc2)cc1,27.4 µM (active),,,21.8 µM (active),inactive,inactive,inactive,inactive,,48.8 µM (active),,,,
CC(C)(C)NC(=O)[C@@H]1CN(Cc2cccnc2)CCN1C[C@@H](O)C[C@@H](Cc1ccccc1)C(=O)N[C@H]1c2ccccc2C[C@H]1O,inactive,,13.3 µM (active) and inactive,7.5 µM (active),inactive,inactive,inactive,inactive,,,,,,
Cc1c(O)cccc1C(=O)N[C@@H](CSc1ccccc1)[C@H](O)CN1C[C@H]2CCCC[C@H]2C[C@H]1C(=O)NC(C)(C)C,,21.1 µM (active),inactive,10.6 µM (active) and 7.49 µM (active),inactive,inactive,inactive,,inactive,,,,,
O=C(Nc1ccccc1SSc1ccccc1NC(=O)c1ccccc1)c1ccccc1,,inactive,,7.74 µM (active) and 15.4 µM (active),inactive,inactive,inactive,inactive,inactive,,,,,
CCC(C)(C)C(=O)O[C@H]1C[C@@H](C)C=C2C=C[C@H](C)[C@H](CC[C@@H]3C[C@@H](O)CC(=O)O3)[C@H]21,,inactive and 61.1 µM (active),,,inactive,inactive,inactive,inactive,inactive,,,,,
O=C1OC2(c3ccc(O)cc3Oc3cc(O)ccc32)c2ccccc21,,,inactive,84.1 nM (active) and 61.1 nM (active),inactive,3.16 µM (active) and 2.51 µM (active) and 3.98 µM (active),inactive,inactive,,,,,,
Nc1ccc(O)cc1,,26.6 µM (active) and 30.6 µM (active) and 31.8 µM (active),31.8 µM (active),841 nM (active) and 3.06 µM (active) and 897 nM (active),inactive,inactive,inactive,,,,,,,
COC(=O)/C=C/c1ccccc1,,inactive,inactive,,inactive,inactive,inactive,,,,,,,
c1cc(C(c2ccc(OCC3CO3)cc2)C(c2ccc(OCC3CO3)cc2)c2ccc(OCC3CO3)cc2)ccc1OCC1CO1 (stereo not given),,inactive,inactive,inactive,inactive,inactive,inactive,inactive,,inactive,,,,
NNCCc1ccccc1,,,inactive,inactive,inactive,inactive,inactive,inactive,,inactive,,,,
CCCCCCCCCCCC[N+](C)(C)C,,,inactive,61.1 µM (active),inactive,inactive,inactive,inactive,inactive,inactive,,,,
Cc1cc(OCCOCC[N+](C)(C)Cc2ccccc2)ccc1C(C)(C)CC(C)(C)C,,,12.1 µM (active),16.8 µM (active) and 3.05 µM (active),inactive,inactive,inactive,inactive,,9.63 µM (active),,,,
Clc1ccc2c(c1)C(N1CCNCC1)=Nc1ccccc1O2,,inactive,inactive,,inactive,inactive,inactive,,,inactive,,,,
